The target of assay [1] is 3',5'-cyclic-AMP phosphodiesterase 4B (Homo sapiens) (UniProt Q07343). The experiment in a line: qHTS Assay for Inhibitors of PDE-IV (AID 607; active = well fitted activation curve with a large enough effect in the main read-out, with a control signal flat, not every such curve was filed as active). The procedure, abridged: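 Live HEK293 cells with a modified cyclic nucleotide-gated (CNG) channel report intracellular cAMP via membrane-potential dye fluorescence (ex 535/em 590 nm). Endogenous PDE-IV was targeted. Compounds were tested at up to 22.9 uM final; RO 20-1724 100 uM served as control.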
(Quantitative high-throughput screening tests each substance at several concentrations.)

A short description of assay [2]: Cellular Toxicity (caspase-3) HepG2 (AID 654).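 Also: cells exposed to compound for 16 hours before reading.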 The gist of the method: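 Caspase 3/7 activation is measured as a luminescence increase (aminoluciferin substrate) after 16 h compound exposure of human hepatocarcinoma HepG2 cells. AC50 values are Hill fits, scaled between DMSO baseline and 100 uM tamoxifen stimulation.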
The nature of assay [3]: Cellular Toxicity (caspase-3) Jurkat (AID 655).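 Also: cells exposed to compound for 16 h at 37 °C before reading.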 The gist of the method:
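Luminescent Caspase-Glo 3/7 read-out (20 min, room temperature) after 16 h compound treatment at 37 C of 5000 Jurkat cells per well. AC50 derived by Hill-equation fitting, scaled between DMSO basal and 100 uM tamoxifen stimulation.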

Assay [4] in a line: Cellular Toxicity (caspase-3) HUV-EC-C (AID 656). The gist of the method: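 Luminescent Caspase-Glo 3/7 readout after 16 h, 37 °C compound exposure of HUV-EC-C endothelial cells, 1000 per well, complete medium. AC50 derived by Hill fitting, with DMSO as baseline and 100 uM tamoxifen as full activation.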
Assay [5] in a line: Cellular Toxicity (caspase-3) SHSY5Y (AID 657). The gist of the method:
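Luminescent Caspase-Glo 3/7 read-out, 1 hr room temperature, follows 16 hours of compound treatment of SH-SY5Y cells at 37 °C. Normalization: DMSO basal, 10 uM staurosporine as 100%; AC50 values from Hill-equation concentration-response fits.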

A short description of assay [6]: Cellular Toxicity (caspase-3) BJ (AID 658). The procedure, abridged: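 Plated BJ cells (1000/well) rested 5 hr, received compound for 16 hr at 37 °C, then Caspase-Glo 3/7 reagent for 1 hr at room temperature before luminescence reading.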
Assay [7] in a line: Cellular Toxicity (caspase-3) MRC-5 (AID 659). The note with it: Potency: caspase-3 activation. The procedure, abridged:
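Apoptosis readout in MRC-5 cells: luciferase light generated after caspase 3/7 cleaves a peptide-aminoluciferin substrate, measured post 16 hr compound incubation at 37 °C.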

The nature of assay [8]: Cellular Toxicity (caspase-3) Mesangial (AID 660).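 Also: combined caspase 3 and 7 activity read by Caspase-Glo luminescence; cells exposed to compound for 16 h before the caspase read.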 The procedure, abridged:
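Caspase 3/7 activation measured by Caspase-Glo 3/7 luminescence (20 min, room temperature) following 16 h exposure of mesangial cells (1000/well); AC50 from Hill-equation fit, normalized to DMSO and 100 uM tamoxifen.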

Assay [9] in a line: Cellular Toxicity (caspase-3) SK-N-SH (AID 661). The gist of the method:
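Caspase 3/7 activation was read by luminogenic substrate cleavage after 16 hour treatment of SK-N-SH cells. Signal was scaled between DMSO and 10 uM staurosporine, and concentration-response data were fitted with the Hill equation for AC50.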

The nature of assay [10]: Cellular Toxicity (caspase-3) H-4-II-E (AID 663).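 Also: cells exposed to compound for 16 hr before readout.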 The gist of the method:
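Caspase 3/7 activation measured in H-4-II-E cells in complete culture medium after 16 hr treatment at 37 °C, using luciferase-coupled substrate readout; AC50 values come from Hill-equation fits of normalized concentration-response data.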

Assay [11] can be described thus: Cellular Toxicity (caspase-3) Hek293 (AID 664).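 Also: cells exposed to compound for 16 h at 37 °C before readout.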 The gist of the method:
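Concentration-response qHTS: caspase 3/7 activation measured by luminescent aminoluciferin substrate cleavage after 16 h compound exposure of Hek 293 cells. AC50 from Hill equation, with DMSO as basal and 100 uM tamoxifen as 100%.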

Assay [12] in a line: Cellular Toxicity (caspase-3) N2a (AID 665).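 Also: compound exposure lasted 16 h at 37 °C before readout.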 The procedure, abridged:
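Caspase-3/7 activation measured as luminescence from Caspase-Glo reagent (1 h, room temperature) after 16 h compound exposure of mouse N2a cells. AC50 values from Hill-equation concentration-response, scaled between DMSO and 10 uM staurosporine.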

Assay [13] can be described thus: Cellular Toxicity (caspase-3) NIH 3T3 (AID 666).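 Also: caspase signal read after 16 h compound exposure.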 The procedure, abridged:
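Caspase-Glo 3/7 luminescence reported caspase activation in 1000 NIH 3T3 cells/well after 16 h compound exposure at 37 C. DMSO set basal and 100 uM tamoxifen set 100% stimulation; concentration-response modeled with the Hill equation for AC50.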

The nature of assay [14]: Cellular Toxicity (caspase-3) Renal Proximal Tubule (AID 667).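 Also: cells exposed to compound for 16 hours at 37 °C before detection.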 The procedure, abridged:
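Caspase 3/7 activation measured by luminescent aminoluciferin release in primary rat proximal tubule cells after 16 hr compound exposure at 37 °C. AC50 from Hill-fitted concentration-response, scaled between DMSO and 10 uM staurosporine.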

The target of assay [15] is Cytochrome P450 2C9 (Homo sapiens) (UniProt P11712). Put plainly: qHTS Assay for Inhibitors and Substrates of Cytochrome P450 2C9 (AID 883). Also: nearly all actives have a fitted effect of over 60% in size. The procedure, abridged:
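Human CYP2C9 (10nM) hydroxylated Luciferin-H (100uM, at its KM) to luciferin in 25mM KPO4. Compound was preincubated 10 min at 37C, then NADPH regeneration started a 60 min reaction at 37C. Luminescence was read after detection reagent, normalized to 57uM sulphaphenazole.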

For assay [16], the target named is Cytochrome P450 3A4 (Homo sapiens) (UniProt P08684). Put plainly: qHTS Assay for Inhibitors and Substrates of Cytochrome P450 3A4 (AID 884). Also: series mostly up to about 57 µM; nearly all actives have a fitted effect of over 50% in size. The procedure, abridged:
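Luminescent readout of luciferin produced by CYP3A4 (20 nM) dealkylation of Luciferin-PPXE, 25 uM (its KM). NADPH-driven reaction ran 60 min at RT after 10 min compound preincubation; data scaled to 57 uM ketoconazole as 100% inhibition.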

The target of assay [17] is Guanine nucleotide-binding protein G(i) subunit alpha-1 (Homo sapiens) (UniProt P63096). Put plainly: qHTS Assay for Inhibitors of RGS12 GoLoco Motif Activity (Green Fluorophore) (AID 879).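 Also: negative values mean loss of peptide binding seen as reduced polarization.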 The procedure, abridged:
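A drop in FITC polarization marked displacement of the FITC-tagged RGS12 GoLoco peptide (10 nM) from Gαi1 (50 nM). Compounds were incubated 10 min at room temperature in Tris pH 7.5 buffer containing 150 mM NaCl, 0.1 mM GDP and 0.05% NP40; unlabeled peptide titration served as control.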

Assay [18] concerns the target Cytochrome P450 3A4 (Homo sapiens) (UniProt P08684). Put plainly: qHTS Assay for Activators of Cytochrome P450 3A4 (AID 885). Also: nearly all actives have a fitted effect of over 65% in size. The procedure, abridged:
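Using 20nM recombinant human CYP3A4 in potassium phosphate (200mM), substrate Luciferin-PPXE at 25uM, luminescent luciferin detection followed a 60-min RT NADPH reaction; data scaled to 57 uM ketoconazole.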

The target in assay [19] is Cytochrome P450 2D6 (Homo sapiens) (UniProt P10635). Put plainly: qHTS Assay for Inhibitors and Substrates of Cytochrome P450 2D6 (AID 891). Also: nearly all actives have a fitted effect of over 60% in size. Also: potency is read from the fitted curve at half-maximal effect. The procedure, abridged:
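Luminescent read-out of luciferin formed by 5 nM human CYP2D6 demethylating 30 uM Luciferin-ME EGE (Km level) over 60 min at room temperature after NADPH regeneration addition. Data normalized to full inhibition by 1.43 uM quinidine.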

Assay [20] can be described thus: qHTS Assay for Identification of Small Molecule Antagonists for NFkB Signaling Pathway (AID 895; active = well fitted inhibition curve with a large enough effect in the signal ratio, with a control signal flat, not every such curve was filed as active; the % refers to the signal ratio; also: potency is read from the fitted curve at half-maximal effect). The procedure, abridged: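 NFkB-bla ME-180 cervical carcinoma cells with beta-lactamase reporter under NFkB response element; compounds added, then TNF alpha at 10 pM final (EC50), 5 h at 37 C. LiveBLAzer substrate 2 h, room temperature; emission 460/530 nm at 405 nm excitation.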

In PubChem BioAssay (NCATS) one finds outcome and Potency data, which are given here for 21 molecules.

Values without a mark were called inactive. Results filed as inconclusive are left out. The source made the active and inactive calls. Unless noted, calls follow the shape of the dose curve; as a rule, active = well fitted curve in the direction sought with a large enough effect; inconclusive = small, poorly fitted or top-dose-only effect, or another doubt; inactive = no such curve, though single readings can be large; an effect the other way counts as inactive or inconclusive.

Chain of Cytochrome P450 2D6 (Homo sapiens) (P10635 whole entry, looked up): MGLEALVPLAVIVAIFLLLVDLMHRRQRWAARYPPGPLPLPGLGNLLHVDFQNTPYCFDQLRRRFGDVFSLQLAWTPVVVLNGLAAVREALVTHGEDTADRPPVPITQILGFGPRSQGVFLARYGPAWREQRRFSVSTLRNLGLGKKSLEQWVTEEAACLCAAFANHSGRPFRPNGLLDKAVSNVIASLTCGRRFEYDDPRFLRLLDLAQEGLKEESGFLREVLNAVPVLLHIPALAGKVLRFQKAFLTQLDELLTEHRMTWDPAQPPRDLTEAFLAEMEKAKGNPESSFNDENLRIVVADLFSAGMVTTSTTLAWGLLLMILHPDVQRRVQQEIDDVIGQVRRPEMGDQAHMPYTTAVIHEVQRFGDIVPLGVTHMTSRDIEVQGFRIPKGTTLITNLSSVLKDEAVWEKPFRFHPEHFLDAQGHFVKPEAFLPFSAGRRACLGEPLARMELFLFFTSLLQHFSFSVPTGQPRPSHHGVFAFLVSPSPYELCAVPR
Chain of 3',5'-cyclic-AMP phosphodiesterase 4B (Homo sapiens) (Q07343 whole entry, looked up): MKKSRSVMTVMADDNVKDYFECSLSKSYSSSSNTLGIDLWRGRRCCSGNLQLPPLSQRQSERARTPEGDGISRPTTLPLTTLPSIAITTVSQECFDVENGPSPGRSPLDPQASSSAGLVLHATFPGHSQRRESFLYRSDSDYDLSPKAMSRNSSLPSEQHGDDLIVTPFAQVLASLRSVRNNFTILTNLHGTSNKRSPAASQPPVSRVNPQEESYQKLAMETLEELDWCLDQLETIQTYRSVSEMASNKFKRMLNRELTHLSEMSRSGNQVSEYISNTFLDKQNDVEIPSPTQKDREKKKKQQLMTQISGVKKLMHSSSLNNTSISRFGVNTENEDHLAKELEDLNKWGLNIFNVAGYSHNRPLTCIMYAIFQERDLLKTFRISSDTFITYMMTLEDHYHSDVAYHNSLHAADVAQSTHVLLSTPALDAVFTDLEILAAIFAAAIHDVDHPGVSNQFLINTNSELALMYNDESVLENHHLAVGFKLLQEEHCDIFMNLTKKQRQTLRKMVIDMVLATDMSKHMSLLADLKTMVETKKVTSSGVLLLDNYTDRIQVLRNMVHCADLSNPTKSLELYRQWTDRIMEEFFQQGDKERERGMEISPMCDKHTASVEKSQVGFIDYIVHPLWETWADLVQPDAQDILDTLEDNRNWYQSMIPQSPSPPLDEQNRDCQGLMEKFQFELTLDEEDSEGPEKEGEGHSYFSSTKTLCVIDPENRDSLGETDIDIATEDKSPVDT
Chain of Cytochrome P450 3A4 (Homo sapiens) (P08684 whole entry, looked up): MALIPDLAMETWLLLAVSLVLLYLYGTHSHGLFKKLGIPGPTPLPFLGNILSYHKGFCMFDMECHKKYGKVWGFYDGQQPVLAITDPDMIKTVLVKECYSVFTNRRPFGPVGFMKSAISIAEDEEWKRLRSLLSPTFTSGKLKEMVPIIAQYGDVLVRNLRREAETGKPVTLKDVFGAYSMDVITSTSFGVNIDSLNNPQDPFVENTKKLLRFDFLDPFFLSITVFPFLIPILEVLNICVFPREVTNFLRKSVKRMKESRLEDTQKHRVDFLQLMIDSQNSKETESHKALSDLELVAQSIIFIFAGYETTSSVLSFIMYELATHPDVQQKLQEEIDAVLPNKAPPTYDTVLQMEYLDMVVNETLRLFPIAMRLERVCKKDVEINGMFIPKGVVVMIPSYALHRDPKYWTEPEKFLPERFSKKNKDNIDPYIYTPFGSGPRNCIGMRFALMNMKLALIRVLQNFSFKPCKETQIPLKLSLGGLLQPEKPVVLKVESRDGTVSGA
Chain of Guanine nucleotide-binding protein G(i) subunit alpha-1 (Homo sapiens) (P63096 whole entry, looked up): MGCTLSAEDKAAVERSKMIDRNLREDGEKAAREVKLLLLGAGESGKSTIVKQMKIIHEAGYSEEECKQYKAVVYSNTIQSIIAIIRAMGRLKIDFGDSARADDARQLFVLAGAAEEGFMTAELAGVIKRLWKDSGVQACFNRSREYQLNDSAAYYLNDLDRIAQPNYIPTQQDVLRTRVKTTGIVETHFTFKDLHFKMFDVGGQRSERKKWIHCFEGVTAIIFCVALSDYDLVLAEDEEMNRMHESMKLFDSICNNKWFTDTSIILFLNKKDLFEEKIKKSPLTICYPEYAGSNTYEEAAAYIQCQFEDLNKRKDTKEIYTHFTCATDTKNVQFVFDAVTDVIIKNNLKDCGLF
Chain of Cytochrome P450 2C9 (Homo sapiens) (P11712 whole entry, looked up): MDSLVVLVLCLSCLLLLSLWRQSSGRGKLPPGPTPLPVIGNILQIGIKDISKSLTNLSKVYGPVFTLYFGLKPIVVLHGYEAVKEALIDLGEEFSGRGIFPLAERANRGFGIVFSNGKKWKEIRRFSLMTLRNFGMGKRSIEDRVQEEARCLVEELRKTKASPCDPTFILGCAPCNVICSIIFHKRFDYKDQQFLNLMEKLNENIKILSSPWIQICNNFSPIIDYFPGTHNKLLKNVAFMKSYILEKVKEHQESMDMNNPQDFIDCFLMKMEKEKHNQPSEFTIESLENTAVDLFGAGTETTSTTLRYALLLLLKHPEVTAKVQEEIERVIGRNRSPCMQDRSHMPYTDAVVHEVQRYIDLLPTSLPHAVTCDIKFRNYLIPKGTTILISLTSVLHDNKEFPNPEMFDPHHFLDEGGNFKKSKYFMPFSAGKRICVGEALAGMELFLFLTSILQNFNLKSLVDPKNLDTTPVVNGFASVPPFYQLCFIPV

As for `Nc1ccc(S(=O)(=O)Nc2nccs2)cc1`, the call in [1], in assay [4], in [5], in assay [6], in [8] and in assay [9] was inactive. In addition, the molecule was called inactive in assay [10], in [11], in assay [12], in [13] and in assay [14]. In addition, the Potency result in [2], in assay [3], in assay [7], in assay [15] and in [16] was “inactive” each time.

With `Cc1cc(N)c2ccccc2[n+]1CCCCCCCCCC[n+]1c(C)cc(N)c2ccccc21`, the result in [1], in assay [17] and in assay [18] was inactive.

With `NC(N)=NCCC[C@H](N)C(=O)O`, the result in assay [1] and in assay [17] was inactive. For the same molecule, the Potency entry in [15] and in assay [19] was “inactive” each time.

In the case of `CCN(CC)CCOC(=O)C1(C2CCCCC2)CCCCC1`, the result in assay [1], in assay [17] and in assay [18] was inactive.

With `OCCN1CCN(CCCN2c3ccccc3Sc3ccc(Cl)cc32)CC1`, the result in [1] and in [17] was inactive.

On to `CCCCCCCCCCCCCCCC(=O)NCCO`, for which the outcome in assay [1] and in assay [17] was inactive.

For the molecule `Nc1cc(=O)[nH]c(N)n1`, the outcome in assay [1] and in assay [17] was inactive. In addition, the Potency entry in assay [15] and in assay [19] was “inactive” each time.

For `CC1=C(CC(=O)O)c2cc(F)ccc2/C1=C\c1ccc(S(C)=O)cc1` (stereo unspecified), the molecule was called inactive in assay [1].

In the case of `NC1CCN(c2cccc(Cl)n2)CC1`, the call in assay [1] and in assay [17] was inactive.

For `CCN(CC)CCNC(=O)c1cc(Cl)c(N)cc1OC`, the molecule was classed as inactive in assay [1] and in [17]. Further, the Potency result in [16] was “inactive”.

In the case of `CCCCOC(=O)c1ccc(O)cc1`, the outcome in assay [1], in assay [4], in assay [5], in assay [6], in assay [8] and in assay [9] was inactive. The call in assay [10], in [11], in assay [12], in assay [13] and in assay [14] was inactive. In addition, the Potency entry in assay [2], in assay [3], in assay [7] and in assay [16] was “inactive” each time.

Consider `CC(=O)c1ccc2c(c1)N(CCCN(C)C)c1ccccc1S2`, for which the result in assay [1] was inactive.

In the case of `CCCn1cnc2c1c(=O)n(CCCCC(C)=O)c(=O)n2C`, the result in assay [1] and in assay [17] was inactive.

Take `Cc1cc(CC(=O)O)n(C)c1C(=O)c1ccc(Cl)cc1`: the molecule was classed as inactive in [1], in [4], in assay [5], in [6], in assay [8] and in assay [9]. The molecule was classed as inactive in assay [10], in assay [11], in [12], in assay [13] and in [14]. Also, the Potency entry in assay [2], in assay [3], in assay [7] and in assay [16] was “inactive” throughout.

For `CC(C)NC[C@H](O)c1ccc(O)c(O)c1`, the molecule was called inactive in assay [1] and in assay [17].

As to `C#CCN(C)Cc1ccccc1`, the result in assay [1] and in assay [17] was inactive. The Potency result in [16] is “inactive”.

For `CNCCCC1c2ccccc2C=Cc2ccccc21`, the molecule was called inactive in [1], in assay [17] and in assay [18]. Besides, the results for the Potency in [19] and in assay [20] were 3.98 µM (active) and 8.91 µM (active), respectively.

Consider `CCOc1ccc2ccccc2c1C(=O)N[C@@H]1C(=O)N2[C@@H]1SC(C)(C)[C@@H]2C(=O)O`, for which the molecule was classed as inactive in assay [1].

In the case of `C[C@H](N)[C@H](O)c1cccc(O)c1`, the molecule was called inactive in [1].

For `C=Cc1c(C)c2cc3[nH]c(cc4nc(cc5nc(cc1[nH]2)C(C)=C5CCC(=O)O)C(CCC(=O)O)=C4C)c(C)c3C=C`, the outcome in assay [1] and in assay [17] was inactive. In addition, in assay [16], the Potency result was “inactive”.

Regarding `CC1=C(CC(=O)O)c2cc(F)ccc2/C1=C\c1ccc(S(C)(=O)=O)cc1`, the molecule was called inactive in assay [1], in assay [17] and in assay [18].
